Consider 7 compounds from PubChem BioAssay (Tox21).

Experiment [1] can be described thus: qHTS assay to identify small molecule antagonists of the estrogen related receptor (ERR) signaling pathway from Tox21 library - cell viability counter screen (AID 1224834). Further: nearly all actives have a fitted effect of over 30% in size. The gist of the method: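 CellTiter-Fluor fluorescence measured; ERR cells; 17.5 h compound incubation at 37 C; 30 min reagent step.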
A short description of experiment [2]: qHTS assay to identify small molecule agonists of the constitutive androstane receptor (CAR) signaling pathway - cell viability counter screen (AID 1224836). Further: nearly all actives have a fitted effect of over 45% in size. The gist of the method: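 HepG2 cells stably carrying hCAR and a CYP2B6-2.2kb reporter; 15-concentration compounds plus PK11195 (final 0.75 uM), 23 hr at 37 C/5% CO2. Viability read by CellTiter-Fluor fluorescence.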
On the technique in general: In qHTS, concentration-response curves come from the screen itself.

A short description of experiment [3]: qHTS assay to identify small molecule antagonists of the constitutive androstane receptor (CAR) signaling pathway - cell viability counter screen (AID 1224837). Further: nearly all actives have a fitted effect of over 45% in size. Summed up:
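Using CellTiter-Fluor, viability is scored in HepG2 cells stably carrying hCAR and a 2.2kb CYP2B6 reporter after 23 hr compound exposure across 15 concentrations, with CITCO present at 50 nM.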

In experiment [4] the target is Nuclear receptor subfamily 1 group I member 3 (Homo sapiens) (UniProt Q14994). Kind of experiment: qHTS assay to identify small molecule antagonists of the constitutive androstane receptor (CAR) signaling pathway (AID 1224838).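 Further: HepG2 cells stably expressing hCAR with CYP2B6 luciferase reporter stimulated by CITCO; nearly all actives have a fitted effect of over 40% in size.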 Summed up:
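Reporter luminescence was quantified after 24 h exposure of hCAR/CYP2B6-2.2kb double-stable HepG2 cells to compounds at 15 concentrations in the presence of 50 nM CITCO final.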

For experiment [5] the target is unchanged. Kind of experiment: qHTS assay to identify small molecule agonists of the constitutive androstane receptor (CAR) signaling pathway (AID 1224839). Further: nearly all actives have a fitted effect of over 15% in size. Summed up: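 HepG2 cells stably co-transfected with hCAR and a CYP2B6-2.2kb luciferase reporter; compounds at 15 concentrations with 0.75 uM PK11195 present. After 24 hr at 37 C, luciferase read by ONE-Glo luminescence.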

A short description of experiment [6]: qHTS assay to identify small molecule antagonists of the estrogen related receptor signaling pathway with the pleiotropic PPARgamma coactivator (PGC) from Tox21 10K library - cell viability counter screen (AID 1224840; active means well fitted cell-killing curve with a large enough effect in the repeat runs, not every such curve was filed as active; further: nearly all actives have a fitted effect of over 40% in size). Summed up: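 Here the PGC/ERR cells serve as a cytotoxicity control: they are exposed to compounds for 17.5 hours at 37 C, and live-cell signal is quantified using CellTiter-Fluor fluorescence.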

Experiment [7] concerns the target Thyrotropin receptor (Homo sapiens) (UniProt P16473). Put plainly: qHTS assay to identify small molecule agonists of the thyroid stimulating hormone receptor (TSHR) signaling pathway (AID 1224843; calls by dose curve; further: nearly all actives have a fitted effect of over 45% in size). The gist of the method:
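HEK293 cells stably bearing the thyrotropin receptor were plated at 800 cells/well and challenged with compound (30 min, RT). Accumulated cAMP was quantified via cAMP-d2 competing for cryptate-tagged antibody.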

Experiment [8] is described as follows: qHTS assay to identify small molecule agonists of the hypoxia (HIF-1) signaling pathway - cell viability counter screen (AID 1224844; calls by dose curve; further: nearly all actives have a fitted effect of over 50% in size). The gist of the method: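 Multiplexed with the HRE beta-lactamase assay, this viability read used CellTiter-Glo luminescence (30 min, RT) on HRE-bla ME-180 cells treated 17 hrs with compounds in 0.5% dialyzed FBS medium.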
Experiment [9] can be described thus: qHTS assay to identify small molecule agonists of H2AX (AID 1224845; active means well fitted activation curve with a large enough effect in the signal ratio in the repeat runs, not every such curve was filed as active; the % refers to the signal ratio). The gist of the method:
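Phospho-H2AX Ser139 measured by HTRF (ex 320 nm; em 665 and 620 nm) after 24 hr antibody incubation. Compounds, 15 concentrations, 0.76% DMSO, were applied to CHO-K1 cells for 3hr at 37C before lysis.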

The nature of experiment [10]: qHTS assay to identify small molecule agonists of H2AX - cell viability counter screen (AID 1224847; calls by dose curve;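 further: wild-type CHO-K1 cells; top concentration of the series differs between compounds; nearly all actives have a fitted effect of over 30% in size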). The gist of the method: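 CHO-K1 cells plated overnight at 37C, then exposed 3 h at 37C to compounds at 15 concentrations (0.76% DMSO final). Viability by CellTiter-Glo luminescence after 30 min at room temperature.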
Experiment [11] in a line: qHTS assay to identify small molecule agonists of the estrogen related receptor (ERR) signaling pathway from Tox21 library (AID 1224849; calls by dose curve; further: nearly all actives have a fitted effect of over 15% in size). The following applies: ERR reporter cell line, ONE-Glo luciferase, 18 h. The gist of the method:
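Six hours post-seeding at 37 C/5% CO2, ERR cells receive DMSO-solubilised compounds; after 18 h at 37 C, ONE-Glo reagent is applied and luminescence recorded.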

The nature of experiment [12]: qHTS RealTime-Glo MT Cell Viability Assay in HepG2 cells - 24 hour (AID 1224867). Further: nearly all actives have a fitted effect of over 50% in size. Summed up:
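HepG2 cells (600/well) were dispensed with RealTime-Glo reagents, incubated 5 h at 37 °C, then treated with compounds in DMSO for up to 40 h. Nonlytic NanoLuc luminescence reflecting viable cells was read at each stated time point.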

Experiment [13] in a line: qHTS RealTime-Glo MT Cell Viability Assay in HEK293 cells - 32 hour (AID 1224868). Further: nearly all actives have a fitted effect of over 50% in size. Further: potency means the concentration at half of the fitted maximal effect. Summed up: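 HEK293 cells seeded with NanoLuc/prosubstrate reagent, rested 5 h at 37 C, then dosed and kept at 37 C up to 40 h. Nonlytic real-time luminescence from viable cells read at 0, 8, 16, 24, 32 and 40 h.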
The nature of experiment [14]: A CellTox Green Cytotoxicity Assay to monitor cytotoxicity in HEK293 cells - 0 hour (AID 1224869). Further: nearly all actives have a fitted effect of over 50% in size. The gist of the method:
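Seeding of HEK293 cells together with cytotoxicity dye preceded a 5 h incubation at 37 C/5% CO2. Test compounds in DMSO were then added and fluorescence monitored across 40 h.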

The nature of experiment [15]: qHTS RealTime-Glo MT Cell Viability Assay in HepG2 cells - 40 hour (AID 1224870). Further: nearly all actives have a fitted effect of over 50% in size. The gist of the method:
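Real-time viability: cells seeded at 600 per well together with NanoLuc and cell-permeant prosubstrate, compounds added after 5 h incubation. Luminescence tracked at 0, 8, 16, 24, 32 and 40 h of exposure.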

Experiment [16] deals with Luciferin 4-monooxygenase (Photinus pyralis) (UniProt P08659). Put plainly: qHTS assay to identify small molecule inhibitors of firefly luciferase (AID 1224835). Further: nearly all actives have a fitted effect of over 25% in size. The gist of the method: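 Inhibition of purified Photinus luciferase is measured by luminescence. Substrate levels (D-luciferin, ATP) sit at their KM values. Each compound is tested in a concentration series.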
Sequence of Luciferin 4-monooxygenase (Photinus pyralis) (P08659 whole entry, looked up): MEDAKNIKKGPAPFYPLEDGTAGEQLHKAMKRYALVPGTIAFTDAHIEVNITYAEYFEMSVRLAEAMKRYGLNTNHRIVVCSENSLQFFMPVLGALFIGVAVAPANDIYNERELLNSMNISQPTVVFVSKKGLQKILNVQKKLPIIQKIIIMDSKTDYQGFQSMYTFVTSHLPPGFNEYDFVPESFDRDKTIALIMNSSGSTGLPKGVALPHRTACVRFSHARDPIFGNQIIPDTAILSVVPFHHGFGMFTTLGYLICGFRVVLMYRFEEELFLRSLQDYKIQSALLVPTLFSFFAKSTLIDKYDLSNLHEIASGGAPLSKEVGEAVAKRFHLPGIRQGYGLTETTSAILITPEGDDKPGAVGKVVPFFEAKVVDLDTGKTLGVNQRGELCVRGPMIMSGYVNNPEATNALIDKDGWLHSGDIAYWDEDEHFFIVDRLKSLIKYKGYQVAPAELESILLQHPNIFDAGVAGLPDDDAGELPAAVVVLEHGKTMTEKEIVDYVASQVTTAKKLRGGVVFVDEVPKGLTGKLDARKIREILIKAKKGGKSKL

Experiment [17] is described as follows: qHTS assay to identify small molecule agonists of the hypoxia (HIF-1) signaling pathway (AID 1224846; active means well fitted activation curve with a large enough effect in the signal ratio in the repeat runs, not every such curve was filed as active; the % refers to the signal ratio). Summed up:
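Hypoxia-pathway activation was scored as increased beta-lactamase from an HRE-controlled reporter in ME-180 cells; plated at 2,000 cells per well with 0.5% dialyzed FBS, they were exposed 17 hrs to compounds and then given CCF4-AM.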

Experiment [18] is described as follows: qHTS assay to identify small molecule antagonists of the estrogen related receptor signaling pathway with the pleiotropic PPARgamma coactivator (PGC) from Tox21 10K library (AID 1224841; call rule not given here). Summed up:
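Each well held 2,000 PGC/ERR cells, pre-incubated six hours (37 C, 5% CO2). Test substances in DMSO were added by pin tool and left for 18 h at 37 C before luciferase detection by One-Glo.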

Experiment [19] can be described thus: qHTS assay to identify small molecule agonists of the estrogen related receptor signaling pathway with the pleiotropic PPARgamma coactivator (PGC) from Tox21 10K library (AID 1224842). Further: nearly all actives have a fitted effect of over 15% in size. The gist of the method:
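Luminescence from One-Glo (30 min, room temperature) measured after PGC/ERR cells had 18 h at 37 C with pinned compound (23 nL in DMSO). Cells had been seeded at 2,000 per well and pre-incubated 6 h.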

Experiment [20] can be described thus: qHTS assay to identify small molecule antagonists of the estrogen related receptor (ERR) signaling pathway from Tox21 library (AID 1224848). Further: nearly all actives have a fitted effect of over 50% in size. The gist of the method: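 Reading was by luminescence 30 min after ONE-Glo addition. Before that, ERR cells at 2,000 per well had rested 6 h at 37 C/5% CO2 and then received pin-tooled compounds in DMSO for 18 h at 37 C.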

Values joined by “and” are separate entries in the source; they are usually repeats but may differ in a detail not shown here. Equal values may be shown once. Values without a mark were called inactive. Records with an inconclusive call do not appear. Active and inactive are the calls of the source. Unless noted, the call rests on the fitted dose curve; in most records, active means well fitted curve in the direction sought with a large enough effect in the repeat runs; inconclusive means weak or mixed curves; inactive means no such curve, though single readings can be large; an effect the other way counts as inactive or inconclusive.
On the % scale 0 is the no-effect control and ±100 the full control effect.

Sequence of Nuclear receptor subfamily 1 group I member 3 (Homo sapiens) (Q14994 whole entry, looked up): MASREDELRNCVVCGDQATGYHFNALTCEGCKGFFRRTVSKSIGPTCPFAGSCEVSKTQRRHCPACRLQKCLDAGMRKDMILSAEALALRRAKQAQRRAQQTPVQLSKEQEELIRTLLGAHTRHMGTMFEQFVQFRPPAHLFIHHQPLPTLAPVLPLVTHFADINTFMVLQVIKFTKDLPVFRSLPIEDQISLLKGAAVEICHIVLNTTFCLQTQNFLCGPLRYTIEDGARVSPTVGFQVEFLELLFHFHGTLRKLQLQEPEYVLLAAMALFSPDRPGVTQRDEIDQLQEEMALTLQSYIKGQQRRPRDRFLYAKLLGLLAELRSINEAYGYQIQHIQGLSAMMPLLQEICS
Sequence of Thyrotropin receptor (Homo sapiens) (P16473 whole entry, looked up): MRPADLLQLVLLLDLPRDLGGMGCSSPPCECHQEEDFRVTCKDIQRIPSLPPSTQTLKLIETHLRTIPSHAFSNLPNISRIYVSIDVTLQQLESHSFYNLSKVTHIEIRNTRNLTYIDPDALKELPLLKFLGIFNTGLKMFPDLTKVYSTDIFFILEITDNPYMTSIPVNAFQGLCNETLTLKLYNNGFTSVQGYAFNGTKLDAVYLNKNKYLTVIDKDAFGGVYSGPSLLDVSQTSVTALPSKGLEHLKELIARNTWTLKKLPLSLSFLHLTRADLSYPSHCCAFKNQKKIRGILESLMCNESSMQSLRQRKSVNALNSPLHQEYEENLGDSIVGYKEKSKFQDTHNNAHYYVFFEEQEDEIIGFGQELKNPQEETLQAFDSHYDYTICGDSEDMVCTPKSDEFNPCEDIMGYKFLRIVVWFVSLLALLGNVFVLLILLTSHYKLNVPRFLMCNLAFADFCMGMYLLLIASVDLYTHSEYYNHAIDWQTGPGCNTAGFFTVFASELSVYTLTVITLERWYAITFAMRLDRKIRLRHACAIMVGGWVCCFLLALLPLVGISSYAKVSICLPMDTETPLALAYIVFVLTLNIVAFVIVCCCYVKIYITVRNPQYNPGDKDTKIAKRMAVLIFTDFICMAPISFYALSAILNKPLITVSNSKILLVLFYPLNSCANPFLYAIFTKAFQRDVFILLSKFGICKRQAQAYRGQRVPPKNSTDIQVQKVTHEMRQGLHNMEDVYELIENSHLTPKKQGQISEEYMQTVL

Turning to `O=c1n(CCCN2CCN(c3cccc(Cl)c3)CC2)nc2ccccn12`, the Potency entry in experiment [1], in experiment [2], in [3], in experiment [4], in [5] and in experiment [6] was “inactive” in each case. The Potency entry in experiment [7], in [8], in experiment [9], in [10], in [12] and in experiment [14] was “inactive” in each case. In addition, the Potency entry in experiment [15] is “inactive”. The values for the activity change, positive = activation in [11] (at 42.5 µM (top of the series)) and in [11] (at 92.4 µM (top of the series)) were -14.9% and -28.6%, respectively. Also, the Potency in experiment [13] was 13.8 µM (active) and 9.52 µM (active).

Regarding `CC(=O)C(C)C`, the Potency result in [1], in [16], in experiment [2], in experiment [3], in [6] and in experiment [8] was “inactive” each time. For the same compound, the Potency result in experiment [9], in experiment [10], in experiment [12], in experiment [13], in experiment [14] and in experiment [15] was “inactive” each time. In experiment [17], the call was inactive.

For the compound `C=C(CC(=O)O)C(=O)O`, the Potency entry in [1], in experiment [16], in experiment [6], in experiment [7], in experiment [8] and in experiment [9] was “inactive” throughout. In addition, the Potency result in [10], in [12], in experiment [13], in [14] and in [15] was “inactive” throughout.

In the case of `O=C(NCC1CCCCN1)c1cc(OCC(F)(F)F)ccc1OCC(F)(F)F` (configuration not stated), the Potency entry in experiment [1], in experiment [2], in experiment [3], in experiment [4], in experiment [6] and in experiment [7] was “inactive” throughout. The Potency entry in experiment [8], in [9], in experiment [10], in experiment [12], in experiment [13] and in experiment [14] was “inactive” throughout. The Potency entry in experiment [15] was “inactive”.

As for `COC(=O)OC`, the Potency result in [1], in [2], in experiment [3], in experiment [4], in experiment [5] and in [18] was “inactive” in each case. In addition, the Potency entry in experiment [19], in experiment [7], in experiment [8], in [9], in [10] and in experiment [20] was “inactive” each time. Further, the Potency result in experiment [12], in experiment [13], in [14] and in experiment [15] was “inactive” each time. The compound was called inactive in [17]. In experiment [11] (at 92.4 µM (top of the series)), the activity change, positive = activation is 8.59% and 5.73%.

For the compound `CCCCC(CC)COC(=O)c1ccc(C(=O)OCC(CC)CCCC)cc1` (configuration not stated), the Potency result in [1], in [16], in [2], in experiment [3], in experiment [6] and in experiment [18] was “inactive” throughout. In addition, the Potency result in experiment [19], in experiment [8], in experiment [9], in experiment [10], in [20] and in experiment [12] was “inactive” throughout. Also, the Potency result in experiment [13], in experiment [14] and in experiment [15] was “inactive” throughout. In addition, in [17], the compound was classed as inactive. Also, the activity change, positive = activation in experiment [11] (at 92.4 µM (top of the series)) is -0.0437%.

With `CC(=O)CC(=O)N(C)C`, the Potency result in [1], in [16], in experiment [2], in experiment [3], in experiment [6] and in experiment [7] was “inactive” in each case. In addition, the Potency result in experiment [8], in experiment [9], in [10], in experiment [12], in experiment [13] and in [14] was “inactive” each time. Also, the Potency result in experiment [15] is “inactive”. The compound was classed as inactive in [17].
